# Measured values taken from PubChem BioAssay AID488847 (NMMLSC, 2010).
# Values joined by “and” are separate entries in the source; they are usually repeats but may differ in a detail not shown here. Identical values can stand only once. The campaign covered roughly 330,000 compounds. About 1,900 (0.58%) were called active.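 The calls were made as follows: active = inhibition of aptamer binding above 40%, roughly 3 SD of noise, on plates passing a quality check; inactive = the rest.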 The full list was thinned out, with actives kept by preference. Where a structure was tested more than once in an assay, its records may differ in their call.
# Biological target: Beta-adrenergic receptor kinase 1 (Homo sapiens) (UniProt P25098)
# Assay: compounds blocking aptamer binding on GRK2 – biochemical, human GRK2, bead flow cytometry, HTS, primary screen (AID 488847);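 also: median bead fluorescence of bound FAM aptamer so fluorescent compounds give negative values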
# Conditions: FAM-aptamer displacement from GRK2, at 10 µM, stronger effect = higher value
# Sequence of Beta-adrenergic receptor kinase 1 (Homo sapiens) (P25098 whole entry, looked up): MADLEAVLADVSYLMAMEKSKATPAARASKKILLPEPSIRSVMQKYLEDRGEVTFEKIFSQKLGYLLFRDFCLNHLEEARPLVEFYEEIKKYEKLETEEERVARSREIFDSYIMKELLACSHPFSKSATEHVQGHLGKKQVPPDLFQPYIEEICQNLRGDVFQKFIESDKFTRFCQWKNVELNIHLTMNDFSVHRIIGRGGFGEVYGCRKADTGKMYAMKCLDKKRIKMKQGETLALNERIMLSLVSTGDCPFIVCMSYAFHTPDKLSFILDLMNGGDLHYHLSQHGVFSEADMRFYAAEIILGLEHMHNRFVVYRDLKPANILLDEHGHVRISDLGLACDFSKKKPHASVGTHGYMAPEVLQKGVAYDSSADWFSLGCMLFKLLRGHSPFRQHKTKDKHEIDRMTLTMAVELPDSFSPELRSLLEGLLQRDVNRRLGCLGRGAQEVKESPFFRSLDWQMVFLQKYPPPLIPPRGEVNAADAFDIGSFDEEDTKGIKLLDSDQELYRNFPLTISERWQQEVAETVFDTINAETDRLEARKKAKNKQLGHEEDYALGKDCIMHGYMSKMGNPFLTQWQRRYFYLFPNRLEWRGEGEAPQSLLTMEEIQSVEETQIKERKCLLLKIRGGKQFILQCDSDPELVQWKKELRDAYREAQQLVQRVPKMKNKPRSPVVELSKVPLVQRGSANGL
row,SMILES,inhibition of aptamer binding
1,C/C=C(/C)C(=O)Nc1cccc(C2=NOC3(C2)C[C@@H](C(N)=O)N(C(=O)C2(C)CC2)C3)c1 (some centres undefined),1% (inactive)
2,Cc1nc(Nc2ccccc2F)c2nnn(Cc3ccccc3Cl)c2n1,47% (active)
3,C/C(=N\Nc1nc2ccccc2[nH]1)c1cccs1,100% (active)
4,COc1ccc2oc(C(=O)N(CC(C)C)C3CCS(=O)(=O)C3)c(C)c2c1 (centres undefined),0% (inactive)
5,COc1ccccc1C(=O)N(Cc1ccc(C)o1)C1CCS(=O)(=O)C1 (centres undefined),43% (active)
6,O=C(CSc1ccccc1)Nc1cccc(S(=O)(=O)N2CCOCC2)c1,2% (inactive)
7,CONC(=O)c1cc(OCC(F)(F)F)ccc1OCC(F)(F)F,0% (inactive)
8,O=C(CCC(=O)N/N=C/c1ccc(Br)o1)N/N=C/c1ccc(Br)o1,13% (inactive)
9,Cc1ccc(C(C)NC(=O)Cn2nc(C)c([N+](=O)[O-])c2C)cc1 (centres undefined),2% (inactive)
10,COc1ccc(NC(=O)COc2ccc(C(=O)OCC(=O)N(C)C3CCS(=O)(=O)C3)cc2OC)cc1 (centres undefined),3% (inactive)
11,O=C(Nc1ccc(N2CCOCC2)cc1)c1cccc(S(=O)(=O)N2CCOCC2)c1,2% (inactive)
12,Cc1ccc(NN=Nc2nc3c([nH]2)c(=O)n(C)c(=O)n3C)cc1,0% (inactive)
13,NC(=O)C1CCN(C(=O)c2ccc3c(=O)n(Cc4cccc(Br)c4)c(=S)[nH]c3c2)CC1,69% (active)
14,Cc1cc(C)n(C(=O)c2ccc(S(=O)(=O)N3CCCC3)cc2)n1,2% (inactive)
15,CCn1nc(NC(=O)c2ccco2)c2cc3ccc(C)cc3nc21,0% (inactive)
16,C=CCOc1ccc(/C=C2\SC(=S)N(CCC(=O)O)C2=O)cc1,0% (inactive)
17,S=C(Nc1cccnc1)Nc1ccccn1,1% (inactive)
18,CN(CC(=O)Nc1ccc(Cl)c(C(F)(F)F)c1)C(=O)CCC(=O)c1ccccc1,1% (inactive)
19,CCOc1ccc(OCC)c(NC(=O)CCS(=O)(=O)c2ccc(C)cc2)c1,0% (inactive)
20,O=C(N1CCCC1)C12CC3CC(C1)CC(C(=O)N1CCCC1)(C3)C2,3% (inactive)

row,SMILES,inhibition of aptamer binding
1,CC1CCN(CC(O)COc2ccc(C(=O)c3ccccc3)cc2)CC1 (centres undefined),0% (inactive)
2,CN(CC(=O)N1CCN(c2ccccc2)CC1)S(=O)(=O)c1cccs1,0% (inactive)
3,COc1cc(OC)cc(C(=O)OCC(=O)Nc2sccc2C(N)=O)c1,0% (inactive)
4,Cc1ccc(C(=O)N/C(=C/c2cccnc2)C(=O)O)cc1,0% (inactive)
5,c1ccc(CC2CCN(c3nc4ccccc4n4cnnc34)CC2)cc1,0% (inactive)
6,CC(=O)C(C)n1cnc2scc(-c3ccc(C)cc3)c2c1=O (centres undefined),1% (inactive)
7,Cc1cc2cc(CNC(=O)c3ccc(S(=O)(=O)N4CCOCC4)cc3)ccc2[nH]1,3% (inactive)
8,COc1cc(C)ccc1OCC(=O)OCC(=O)c1ccc[nH]1,0% (inactive)
9,Cc1nn(Cc2ccc(F)cc2)c(C)c1NC(=O)c1noc2c1CCc1ccccc1-2,73% (active)
10,O=c1ccc2c(-c3ccccc3S(=O)(=O)O)c3ccc(O)c(O)c3oc-2c1O,75% (active)
11,Cc1nn(C)c(Cl)c1CN1CCC(n2nccc2NC(=O)C2CCCC2)CC1,4% (inactive)
12,COc1cc(/C=N/NC(=O)c2cc(C)n(-c3ccc(F)cc3)c2C)cc(OC)c1O,0% (inactive)
13,CN(CCc1ccccn1)S(=O)(=O)c1ccc2c3c(cccc13)C(=O)N2,0% (inactive)
14,COCCn1c(N)c(N(Cc2ccccc2)C(=O)C2CCCCC2)c(=O)[nH]c1=O,0% (inactive)
15,O=C(ON=C1CCN(S(=O)(=O)c2ccccc2)CC1)c1ccc(Cl)cc1,1% (inactive)
16,O=C(NC1C2CC3CC(C2)CC1C3)c1ccc(N2CCNCC2)c([N+](=O)[O-])c1 (centres undefined),98% (active)
17,CN(C)S(=O)(=O)c1cccc(C(=O)OCC(=O)N2CCCC2=O)c1,0% (inactive)
18,CN(CC(=O)O)C(=O)c1ccccc1,1% (inactive)
19,O=C(Nc1nnc(-c2ccco2)o1)c1ccc(S(=O)(=O)N2CCOCC2)cc1,0% (inactive)
20,CC1O[C@H](OC2C(COC3OC(CO)C(O)[C@H](O)C3O)OC(OC3CC[C@]4(C)C(CC[C@@]5(C)[C@@H]4C=C[C@]46OC[C@@]7(CCC(C)(C)C[C@H]74)C(O)C[C@@]56C)C3(C)C)C(O)C2O)C(O)C(O)C1O (some centres undefined),0% (inactive)

row,SMILES,inhibition of aptamer binding
1,CC1CCN(CC(=O)Nc2nccs2)CC1,1% (inactive)
2,Cc1ccc2[nH]c(=O)c(-c3nc4c(C)cccn4c3NCc3ccco3)cc2c1,0% (inactive)
3,COc1ccccc1NC(=O)CSc1nc2sc3c(c2c(=O)n1-c1ccccc1)CCN(C)C3,56% (active)
4,C=CC1=C(C(=O)O)N2C(=O)[C@@H](NC(=O)/C(=N/OCC(=O)O)c3csc(N)n3)[C@H]2SC1,0% (inactive)
5,CC(C)c1ccc(Nc2nnc(SCC(=O)c3nnc(-c4ccccc4)o3)s2)cc1,0% (inactive)
6,C=CCOc1ccc(/C=C/C(=O)OC(C)C(=O)Nc2ccc(NC(C)=O)cc2)cc1 (centres undefined),1% (inactive)
7,O=C(/C=C/c1ccc(N2CCOCC2)cc1)c1ccccc1,0% (inactive)
8,O=C(COc1ccccc1)NCCc1nc2ccccc2[nH]1,59% (active)
9,CCCCn1nc(C(=O)OCC(=O)Nc2sccc2C(N)=O)c2ccccc2c1=O,84% (active)
10,CCc1nn(CCCN2CCN(c3cccc(Cl)c3)CC2)c(=O)n1CCOc1ccccc1,43% (active) and 0% (inactive)
11,O=C(NCC12CC3CC(C1)CC(CNC(=O)N1CCCC1)(C3)C2)N1CCCC1,54% (active)
12,COc1ccccc1NC(=O)COc1ccc(C(=O)OCC(=O)N(C(C)C)C(C)C)cc1OC,0% (inactive)
13,CCCc1nc2ccccc2c(C(=O)OCc2nnc(-c3cc(OC)c(OC)c(OC)c3)o2)c1CC,41% (active)
14,O=C(CNC(=O)COc1ccccc1)NCCc1ccccn1,0% (inactive)
15,COc1ccc(NC(=O)CCS(=O)(=O)c2cc3c(cc2Cl)NC(=O)CO3)cc1OC,0% (inactive)
16,O=C(O)C1CCN(C(=O)OCc2ccccc2)CC1,0% (inactive)
17,CCN1C(=O)[C@H]2[C@@H](c3ccc(SC4CCCCC4)c(OC)c3)N[C@@](Cc3ccccc3)(C(=O)OC)[C@H]2C1=O,0% (inactive)
18,CC(C)CN(C(=O)c1ccc2c(c1)OCO2)C1CCS(=O)(=O)C1 (centres undefined),2% (inactive)
19,COCCCNC(=O)CN1CCN(Cc2ccccc2Cl)C1=O,4% (inactive)
